Source: PubChem BioAssay (Tox21)
Several values for one entry are separate records, joined by “and”; a condition that tells them apart may be missing. Equal entries are not always repeated. Results filed as inconclusive are left out. Where a structure was tested more than once in an assay, its records may differ in their call. Activity calls are given as the source filed them. Calls follow the shape of the dose curve; as a rule, active = well fitted cell-killing curve with a large enough effect in the repeat runs; inconclusive = weak or mixed curves, or effect the other way; inactive = flat fitted curve, though single readings scatter.

experiment: qHTS RealTime-Glo MT Cell Viability Assay in HEK293 cells - 40 hour (AID 1224874); details: RealTime-Glo luminescence; max response: active compounds read low; also: nearly all actives have a fitted effect of over 50% in size
Source text: U.S. Tox21 Program National Center for Advancing Translational Sciences [NCATS] NIH Chemical Genomics Center [NCGC] U.S. Environmental Protection Agency [EPA] National Institutes of Environmental Health Sciences [NIEHS] National Toxicology Program [NTP] U.S. Food and Drug Administration [FDA] Tox21 Assay Overview: Measure of cell viability is critical in the cell-base assay. Analysis of cell viability is necessary for the characterization of cell responses to cytotoxic drugs and environmental stress. A RealTime-Glo MT Cell Viability Assay to monitor cell viability in real time of continues cell culture during 40 hours of compound treatment was used to screen Tox21 10K library compounds in Hek293 cells. The RealTime-Glo MT Cell Viability Assay is a nonlytic, homogeneous, bioluminescent method to measure cell viability in real time using a simple, plate-based method. The assay involves adding NanoLuc luciferase and a cell-permeant prosubstrate to cells in culture. Viable cells reduce the proprietary prosubstrate to generate a substrate for NanoLuc luciferase. This substrate diffuses from cells into the surrounding culture medium, where it is rapidly used by the NanoLuc Enzyme to produce a luminescent signal. The signal correlates with the number of viable cells, making the assay well suited for cytotoxicity studies.
Tox21 Assay Protocol Summary: The mixture of Hek293 cell suspension and reagents were dispensed at 600cells/6 ul/well in 1536-well tissue culture treated black solid bottom plates using a Multidrop dispenser. After the assay plates were incubated at a 37 C/5% CO2 incubator for 5 hours, 23 nL of compounds dissolved in DMSO, positive and negative controls was transferred to the assay plate by a pintool work station. The plates were incubated at 37 C for 40 hours. The luminescence intensity were measured at 0h, 8h, 16h, 24h, 32h and 40h time points using ViewLux plate reader during compound treatment.
% is scaled to controls: 0 for no effect and ±100 for the full control effect; potency is read from the fitted curve at half-maximal effect.

Row | SMILES | max response | Potency
1 | CC(C)C1(C)N=C(c2nc3ccccc3cc2C(=O)O)NC1=O (stereo not given) | 4.12% (inactive) and 2.1% (inactive) | –
2 | O=c1[nH]c(=O)[nH]c(=O)[nH]1 | 1.39% (inactive) and 0.958% (inactive) | –
3 | Clc1ccccc1Cl | 2.45% (inactive) and -10.4% (inactive) | –
4 | Nc1c(Cl)c(Cl)nc(C(=O)O)c1Cl | 19.5% (inactive) and -5.11% (inactive) and 22.8% (inactive) | –
5 | Clc1cccc(Cl)c1Cl | 14.5% (inactive) | –
6 | Oc1ccccc1Cl | 9.22% (inactive) and 18.7% (inactive) | –
7 | CC(NC(C)(C)C)C(=O)c1cccc(Cl)c1 (stereo not given) | 6.38% (inactive) and -11.6% (inactive) | –
8 | [O-][Cl+2]([O-])O | 11.8% (inactive) and -2.78% (inactive) | –
9 | O=c1ccc(=O)[nH][nH]1 | -2.89% (inactive) and -0.4% (inactive) | –
10 | O=Cc1cccc(Oc2ccccc2)c1 | -18.5% (inactive) and 0.95% (inactive) | –
11 | c1ccc2c(c1)Oc1ccccc1O2 | 4.43% (inactive) and 0.097% (inactive) | –
12 | O=NN1CCCCCCC1 | 6.51% (inactive) and -7.12% (inactive) | –
13 | c1ccc(OP(Oc2ccccc2)Oc2ccccc2)cc1 | 4.65% (inactive) and 9.76% (inactive) | –
14 | C=CC(N)=O | 0.5% (inactive) and -10.4% (inactive) | –
15 | Nc1ccc(Br)cc1 | -1.58% (inactive) and -21.4% (inactive) | –
16 | CCCCOC(=O)c1ccccc1C(=O)OCCCC | -5.69% (inactive) and -1.79% (inactive) | –
17 | CC(C)(C)C(O)(CCc1ccc(Cl)cc1)Cn1cncn1 (stereo not given) | – | 44.2 µM (active) and 54.9 µM (active)
18 | COC(=O)c1ccccc1C(=O)OC | -6.01% (inactive) and 4.81% (inactive) | –
19 | CC(=O)C=C(C)C | 1.7% (inactive) and 8.25% (inactive) | –
20 | CN(C)[C@@H]1C(=O)C(C(N)=O)=C(O)[C@@]2(O)C(=O)C3=C(O)c4c(O)cccc4[C@@](C)(O)[C@H]3C[C@@H]12 | 8.71% (inactive) and 13.3% (inactive) and -4.27% (inactive) | –

Row | SMILES | max response | Potency
21 | O=[N+]([O-])c1ccc([As](=O)(O)O)cc1 | 0.69% (inactive) and 11.7% (inactive) | –
22 | CN=C=S | 6.14% (inactive) and -4.64% (inactive) | –
23 | O=C(NC(=O)c1c(F)cccc1F)Nc1cc(Cl)c(OC(F)(F)C(F)C(F)(F)F)cc1Cl (stereo not given) | -33.5% (inactive) | –
24 | Cc1ccccc1O | 2.91% (inactive) and -0.867% (inactive) | –
25 | C=CCO | 4.57% (inactive) and 0.311% (inactive) | –
26 | NCCc1ccc(O)cc1 | -18.4% (inactive) and 1.96% (inactive) | –
27 | CC(C)N1C(=O)c2ccccc2NS1(=O)=O | -5.03% (inactive) and 3.56% (inactive) | –
28 | CCNc1nc(NC(C)C)nc(SC)n1 | -1.45% (inactive) | –
29 | COC(=O)NS(=O)(=O)c1ccc(N)cc1 | 15.7% (inactive) and 20.4% (inactive) | –
30 | BrCCBr | 4.67% (inactive) and 8.82% (inactive) | –
31 | Cc1ccc(N)cc1Cl | -5.66% (inactive) and 1.08% (inactive) | –
32 | O=c1n(Cl)c(=O)n(Cl)c(=O)n1Cl | 1.37% (inactive) and 3.54% (inactive) | –
33 | CN(C)N=O | 7.51% (inactive) and -1.45% (inactive) | –
34 | CCN(CC)CCO | 2.53% (inactive) and -12.7% (inactive) | –
35 | CCCCCOC(=O)c1ccccc1C(=O)OCCCCC | -11.1% (inactive) and -2.4% (inactive) | –
36 | CON(C)C(=O)Nc1ccc(Cl)c(Cl)c1 | -28.4% (inactive) | 43.6 µM (active)
37 | Cc1cccc([N+](=O)[O-])c1 | 1.89% (inactive) and 2.13% (inactive) | –
38 | CC(Oc1ccc(Cl)cc1Cl)C(=O)O (stereo not given) | -2.47% (inactive) | –
39 | CC(C)=C[C@@H]1[C@@H](C(=O)OCc2coc(Cc3ccccc3)c2)C1(C)C | -1.11% (inactive) and 8.33% (inactive) | –
